Pol III holo inh – qHTS Assay for Inhibitors of DNA Polymerase III Holoenzyme System. reconstituted DNA polymerase III holoenzyme replication, biochemical. Potency, µM (top dose mostly 57.1 µM), without a hit: at the highest dose activity change, negative = inhibition. 0.25% of 71,000 active. AID 603, 2007; further: potency means the concentration at half of the fitted maximal effect; on the % scale 0 is the no-effect control and ±100 the full control effect
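Reconstituted *E. coli* holoenzyme (0.35 nM Pol III, 1 nM beta, 154 nM SSB, 2 nM primase) was preincubated with compound for 15 min at RT. Synthesis on 1.4 nM ssM13Gori ran 35 min, then was stopped with PicoGreen/EDTA and read as dsDNA fluorescence.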
15-hLO-2 inh – qHTS Assay for Inhibitors of 15-hLO-2 (15-human lipoxygenase 2) | 0.56% of 110,000 active | Polyunsaturated fatty acid lipoxygenase ALOX15B (Homo sapiens), O15296 | purified 15hLO-2, xylenol orange hydroperoxide absorbance | Potency, µM (highest dose often 57.1 µM), without a hit: at the top dose activity change, negative = inhibition, hits mostly inhibitors; further: potency means the concentration at half of the fitted maximal effect; on the % scale 0 is the no-effect control and ±100 the full control effect; nearly all actives have a fitted effect of over 60% in size
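Enzyme 50 nM, AA 45 uM, 25 mM Hepes pH 7.5 + 0.01% Triton X-100; cpd preinc 15 min RT, rxn 90 min RT; stop/detect with 200 uM XO + 300 uM Fe(II) in 50 mM H2SO4, 30 min; A573/A405.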
BRCT PPI green – qHTS Assay for Inhibitors of BRCT-Phosphoprotein Interaction (Green Fluorophore); Breast cancer type 1 susceptibility protein (Homo sapiens), P38398; BRCA1 BRCT-phosphopeptide binding, green fluorescence polarization; Potency, µM (top dose mostly 76.9 µM), for inactives: at the top dose activity change, negative = inhibition, actives largely listed as inhibitors; 0.05% of 75,000 active;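 further: potency means the concentration at half of the fitted maximal effect; plate controls were peptide without protein for full effect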
Target sequence (P38398 whole entry, looked up): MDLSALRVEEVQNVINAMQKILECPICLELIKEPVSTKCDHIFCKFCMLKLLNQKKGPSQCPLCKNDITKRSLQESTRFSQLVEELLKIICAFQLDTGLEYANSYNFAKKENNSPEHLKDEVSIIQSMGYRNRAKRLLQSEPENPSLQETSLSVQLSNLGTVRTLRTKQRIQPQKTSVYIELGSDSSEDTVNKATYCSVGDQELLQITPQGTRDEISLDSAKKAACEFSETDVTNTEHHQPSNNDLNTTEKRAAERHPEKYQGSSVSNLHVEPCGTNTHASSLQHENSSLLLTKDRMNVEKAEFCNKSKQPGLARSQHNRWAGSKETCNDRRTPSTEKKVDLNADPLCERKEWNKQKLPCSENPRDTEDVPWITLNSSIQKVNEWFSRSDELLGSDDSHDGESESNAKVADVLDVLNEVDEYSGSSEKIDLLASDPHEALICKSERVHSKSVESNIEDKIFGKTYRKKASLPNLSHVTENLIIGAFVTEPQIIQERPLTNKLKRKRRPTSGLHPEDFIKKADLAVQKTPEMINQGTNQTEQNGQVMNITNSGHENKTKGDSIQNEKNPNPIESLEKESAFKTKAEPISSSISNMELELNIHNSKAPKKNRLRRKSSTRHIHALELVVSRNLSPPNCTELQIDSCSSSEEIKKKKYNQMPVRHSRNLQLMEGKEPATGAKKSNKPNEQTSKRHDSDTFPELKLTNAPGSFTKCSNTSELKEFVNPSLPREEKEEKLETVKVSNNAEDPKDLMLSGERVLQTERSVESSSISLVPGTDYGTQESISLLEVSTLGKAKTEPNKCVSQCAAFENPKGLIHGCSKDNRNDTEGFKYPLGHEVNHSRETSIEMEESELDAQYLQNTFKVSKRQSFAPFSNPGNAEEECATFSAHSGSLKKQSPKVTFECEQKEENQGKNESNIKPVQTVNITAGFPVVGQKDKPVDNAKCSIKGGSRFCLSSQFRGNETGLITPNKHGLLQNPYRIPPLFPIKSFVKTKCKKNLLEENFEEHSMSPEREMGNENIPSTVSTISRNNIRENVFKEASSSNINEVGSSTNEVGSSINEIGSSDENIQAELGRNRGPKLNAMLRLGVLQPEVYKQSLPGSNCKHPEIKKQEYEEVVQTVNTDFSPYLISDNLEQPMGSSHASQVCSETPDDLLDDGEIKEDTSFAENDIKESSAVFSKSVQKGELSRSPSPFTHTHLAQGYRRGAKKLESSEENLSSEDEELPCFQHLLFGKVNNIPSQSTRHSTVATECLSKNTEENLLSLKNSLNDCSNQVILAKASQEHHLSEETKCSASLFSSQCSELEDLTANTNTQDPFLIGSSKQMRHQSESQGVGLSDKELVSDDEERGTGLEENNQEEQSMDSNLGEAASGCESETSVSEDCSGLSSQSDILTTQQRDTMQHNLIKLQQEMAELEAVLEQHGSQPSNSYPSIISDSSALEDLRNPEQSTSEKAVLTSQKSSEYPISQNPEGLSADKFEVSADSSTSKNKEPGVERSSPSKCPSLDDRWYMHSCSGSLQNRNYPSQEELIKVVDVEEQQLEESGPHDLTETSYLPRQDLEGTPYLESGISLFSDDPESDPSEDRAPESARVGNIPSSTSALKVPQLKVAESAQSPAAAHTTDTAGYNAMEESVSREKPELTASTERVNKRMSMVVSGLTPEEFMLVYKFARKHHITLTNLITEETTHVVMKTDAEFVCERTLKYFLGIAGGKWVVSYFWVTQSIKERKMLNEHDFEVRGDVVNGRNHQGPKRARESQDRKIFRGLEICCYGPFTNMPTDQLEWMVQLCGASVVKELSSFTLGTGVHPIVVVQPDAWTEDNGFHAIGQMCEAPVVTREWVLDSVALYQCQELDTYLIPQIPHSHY
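Fluorescence polarization: His-tagged BRCT (~35 kDa BRCA1 C-terminus, 250 nM) bound to 100 nM fluorescein-labeled phosphorylated 10-aa BACH1 peptide, pH 7.3 phosphate buffer with DTT and Tween 20. Compounds incubated 12 min at room temperature; inhibition read as lowered polarization.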
ALOX15 inhib – qHTS Assay for Inhibitors of 15-hLO (15-human lipoxygenase). 1.4% of 74,000 active. purified 15hLO-1, xylenol orange hydroperoxide absorbance. Potency, µM (highest dose often 57.1 µM), for the others: top-dose activity change, negative = inhibition, usual class: inhibitors. Polyunsaturated fatty acid lipoxygenase ALOX15 (Homo sapiens), P16050; further: potency means the concentration at half of the fitted maximal effect; on the % scale 0 is the no-effect control and ±100 the full control effect; nearly all actives have a fitted effect of over 55% in size
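Purified human 15hLO-1 (40 nM final) in 25 mM Hepes pH 7.5, 0.01% Triton X-100 was preincubated with compound 15 min at room temperature, then reacted 6 min with 50 uM arachidonic acid; hydroperoxide detected by Fe-XO, 573/405 nm absorbance ratio.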
TsaE inh – qHTS Assay for Inhibitors of YjeE; tRNA threonylcarbamoyladenosine biosynthesis protein TsaE (Escherichia coli (strain …; purified YjeE enzyme, qHTS inhibition assay; Potency, µM; 0.05% of 71,000 active
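Fluorescence polarization of a BODIPY Texas Red–ADP probe (2 uM) bound to purified YjeE (10 uM) was read after 15 min room-temperature incubation with compounds. Loss of polarization marks inhibitors; ADP serves as titrated control.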
BRCT PPI red – qHTS Assay for Inhibitors of BRCT-Phosphoprotein Interaction (Red Fluorophore); Breast cancer type 1 susceptibility protein (Homo sapiens), P38398; BRCT-phosphopeptide binding, red fluorescence polarization; Potency, µM (doses to about 76.9 µM), for the others: top-dose activity change, negative = inhibition, hits mostly inhibitors; 0.03% of 75,000 active; AID 892, 2007; further: on the % scale 0 is the no-effect control and ±100 the full control effect
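Rhodamine-labelled pBACH1 10-mer (100 nM) bound to BRCT domain (100 nM) at pH 7.3; compounds incubated 12 min room temperature, polarization read. Free peptide defines full inhibition; unlabelled decapeptide titrated as control.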
Starred values were filed as active, the others as inactive; i = inactive; u = inconclusive; x = no result shown; ! = not confirmed by another sample; [ ] = another dose, or the depositor's remark. Many of the other results were omitted from the sample, so hits are more common in it than they were. The call rests on the fitted dose curve; in most records, active means well fitted curve in the direction sought with a large enough effect; inconclusive means small, poorly fitted or top-dose-only effect, or another doubt; inactive means no such curve, though single readings can be large; an effect the other way counts as inactive or inconclusive.

SMILES	Pol III holo inh	15-hLO-2 inh	BRCT PPI green	ALOX15 inhib	TsaE inh	BRCT PPI red
COc1ccc(NC(=O)Nc2cccs2)cc1OC	-3%	u	2%	20µM*	i	-2%
OCC1OC([S-])[C@H](O)C(O)C1O.[Au+] (stereo partly drawn)	x	u	-2%[3.08 µM]	u	x	32µM*
O=C(O)CN(CC(=O)O)c1ccccc1	-1%[11.4 µM]	-2%[11.4 µM]	2%[15.4 µM]	7%[11.4 µM]	i	1%[15.4 µM]
CCCCC(C=O)CC (stereo not drawn)	0%	-1%	-3%	-2%	i	0%
CS(=O)(=O)N1CCC2(CC1)CN(C(=O)Nc1cccc(F)c1)C2	-1%	-6%	-5%	-2%	u	1%
COC(=O)[C@@H](NC(=O)c1cc(-c2ccccc2)nc2ccccc12)c1ccccc1	-4%	x	x	x	i	x
Nc1nc(SCC(=O)O)[nH]c(=O)c1N	-8%[11.4 µM]	-1%[11.4 µM]	-1%[15.4 µM]	3%[11.4 µM]	i	1%[15.4 µM]
CC(C)(C)C(=O)NC(=S)NCCc1ccccc1	x	13µM*	x	x	x	x
CC(C)C[C@H](NC(=O)[C@@H](O)[C@@H](N)Cc1ccccc1)C(=O)O	-3%	-6%	-3%	12%	i	2%
S=C([S-])NCCNC(=S)[S-].[Zn+2]	0.4µM*	u	0%	13µM*	i	-26%
COc1ccc2c(c1)Cc1cc(N=[N+]([O-])c3ccc4c(c3)Cc3cc(OC)ccc3-4)ccc1-2	-2%[11.4 µM]	u	7%[15.4 µM]	4µM*	i	0%[15.4 µM]
O=C(O)CCCCn1cnc2c(=S)nc[nH]c21	-11%[11.4 µM]	6%[11.4 µM]	0%[15.4 µM]	-18%[11.4 µM]	i	-1%[15.4 µM]
CCCn1c(C)nc2c(NCCN(C(C)C)C(C)C)nc(C)nc21	1%	14%	-3%	-11%	i	0%
COCCNC(=O)c1ccc(-n2c(=O)c(=O)[nH]c3ccccc32)cc1	x	x	-2%	-1%	x	-3%
COc1ccc2ccccc2c1C(O)c1nccn1C (stereo not drawn)	48%	7%	13µM*	u	i	u
CN1/C(=C\P(=O)(N(C)C)N(C)C)C(C)(C)c2ccccc21	0%	8%	27%	-1%	u	16%
COc1ccccc1-c1cc(-c2ccccc2)nc(SC(C(N)=O)c2ccccc2)c1C#N (stereo not drawn)	x	16µM*	x	x	x	x
CC(C)C(C)C	1%	10%	-1%	2%	i	1%
CN(C)c1ccc(N/C=C/C(=O)c2ccco2)cc1	x	25µM*	x	x	x	x
CNC(=O)[C@@H]1O[C@@H](n2cnc3c(N)ncnc32)[C@@H](O)[C@H]1O	-2%	-5%	-2%	-4%	i	-2%
O=C(NCCO)c1ccc(Cc2nc3ccccc3[nH]2)cc1	x	x	-2%	6%	x	0%
CC(=O)c1cccc(NC(=O)Nc2cc3sccc3n2C)c1	-6%	-21%	-2%	16µM*	i	-4%
CCOC(=O)CCCCCCCCCCCCC1C=CCC1 (stereo not drawn)	x	2%	-2%	13µM*	x	1%
O=C(OC1Cc2c(O)cc(O)cc2OC1c1cc(O)c(O)c(O)c1-c1c(C2Oc3cc(O)cc(O)c3CC2O)cc(O)c(O)c1O)c1cc(O)c(O)c(O)c1 (stereo not drawn)	x	-21%	-5%	u	x	-3%
Cc1ccc(C2C(C#N)=C(N)SC(N)=C2C#N)cc1	9%	u	154%	u	i	-1%
SMILES	Pol III holo inh	15-hLO-2 inh	BRCT PPI green	ALOX15 inhib	TsaE inh	BRCT PPI red
O=C(c1cc(-c2ccco2)on1)N1CCc2ccccc2C1	0%	u	3%	16µM*	i	0%
NC1(C(=O)O)CC(C(=O)O)C1 (stereo not drawn)	-2%	30%	-1%	20µM*!	i	0%
C=CC(C1=CC(=O)C(OC)=CC1=O)c1ccccc1 (stereo not drawn)	x	20µM*	-7%[3.08 µM]	3.2µM*	x	-1%
Nc1ccn([C@@H]2O[C@@H](CO)[C@@H](O)[C@H]2O)c(=O)n1	2%	6%	3%	7%	i	-2%
Cn1c(NCc2cccc(Br)c2)nc2ccccc21	-7%	42%	-1%	10µM*	i	0%
CC1=C(C(=O)OCc2ccccc2)C(c2ccc(Cl)cc2)NC(=O)N1CCCCCC(=O)O (stereo not drawn)	2%	-17%	-1%	x	i	-2%
COc1ccc(OC)c(C2CC(=O)N3CN(c4ccc(C)c(Cl)c4)CSC3=C2C#N)c1 (stereo not drawn)	-5%	u	0%	u	i	0%
Nc1ncnc2c1nc(Sc1ccc(Cl)cc1)n2[C@@H]1O[C@H]2COP(=O)(O)O[C@@H]2[C@H]1O	6%	1%	-2%	-2%	i	-2%
COc1ccc(Br)cc1C1CC(=O)N2CN(Cc3ccccc3)CSC2=C1C#N (stereo not drawn)	-8%	u	0%	2.5µM*	i	1%
CCCN(CCc1ccccc1)[C@H]1CCc2c(O)cccc2C1	-7%	19%	-2%	12%	i	-3%
Oc1cccc(Nc2ccccc2)c1	4%	-26%	-2%	-6%	i	-1%
CC(C)=CCC[C@](C)(O)C1CC=C(C)CC1 (stereo partly drawn)	x	-10%	1%[3.08 µM]	13µM*	x	1%
CCN(CCO)CCCC(C)Nc1ccnc2cc(Cl)ccc12 (stereo not drawn)	x	0%[0.0915 µM]	-3%[3.08 µM]	3%	x	-2%
c1ccc2c(c1)nnn2Cc1nnc2sc(-c3ccc4c(c3)OCCO4)nn12	12%	3%[2.29 µM]	-1%	13µM*	i	-1%
C#CCCCO/N=C1/[C@H]2O[C@@H]2[C@@H](O)[C@H]2[C@H]1CCn1c(=O)n(Cc3cc4c(cc3Cl)OCO4)c(=O)n12	x	x	-1%[15.4 µM]	-1%[11.4 µM]	x	3%[15.4 µM]
O=c1cc(-c2ccc(O)cc2)oc2cc(O)cc(O)c12	-9%	-7%	1%	5µM*!	i	2%
O=C(CSc1ccc(Cl)cc1)c1ccco1	u	u	-5%	16µM*	i	-5%
O=C(c1cccc(F)c1)N1CCN(C(=O)c2cc(-c3ccc(Cl)cc3Cl)on2)CC1	2%	3%	2%	16µM*	i	-1%
CCc1cccc2c(-c3ccccc3)c3c(nc12)OCC3	13%	6%	0%	x	i	2%

Compound activity deposited in PubChem by National Center for Advancing Translational Sciences (NCATS).
